The record followed here is PubChem BioAssay (NCI).

Compounds without any hit were thinned out: in the full panel of roughly 83,000, 20% have a hit.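 Assay: single dose, 48 h. Readout: percent growth (0 = no net growth; negative = cell death). Active: <10.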 Values without a mark were called inactive. Activity calls are given as the source filed them.

Common to all, as to assay: NCI-60 one-dose screen, 48 h (100 = growth as untreated, 0 = no growth, -100 = all killed)
The test system of one assay is HCT-15 colon. The conditions noted are these: 10 µM unless noted.
Another assay has as its system HT29 colon. The conditions noted are these: 10 µM unless noted.
A further assay relates to SNB-75 CNS. Conditions: 10 µM unless noted.
For a further assay, the system named is SNB-19 CNS. The conditions noted are these: 10 µM unless noted.
Another assay has as its system U251 CNS. Conditions: 10 µM unless noted.
The subject of another assay is PC-3 prostate. The conditions noted are these: 10 µM unless noted.
The next assay concerns SK-MEL-5 melanoma. Conditions: 10 µM unless noted.
The test system of the next assay is UACC-62 melanoma. Conditions: 10 µM unless noted.
For another assay, the system named is LOX IMVI melanoma. Conditions: 10 µM.
In the next assay the test system is SK-MEL-28 melanoma. Conditions: 10 µM unless noted.
For a further assay, the system named is SK-MEL-2 melanoma. The conditions noted are these: 10 µM unless noted.
The subject of another assay is EKVX NSCLC. The conditions noted are these: 10 µM unless noted.
Another assay has as its system SN12C renal. Conditions: 10 µM unless noted.
A further assay concerns UO-31 renal. Conditions: 10 µM unless noted.
A further assay has as its system TK-10 renal. Conditions: 10 µM unless noted.
The subject of the next assay is ACHN renal. The conditions noted are these: 10 µM unless noted.
The subject of the next assay is CAKI-1 renal. Conditions: 10 µM unless noted.
The next assay deals with A498 renal. The conditions noted are these: 10 µM unless noted.
A further assay has as its system CCRF-CEM leukemia. Conditions: 10 µM unless noted.
Another assay has as its system MOLT-4 leukemia. The conditions noted are these: 10 µM unless noted.

On to `c1ccc(-c2ccc3ccccc3c2)cc1`, for which the growth with HCT-15 colon was 107%; in the assay with HT29 colon, 80.8%; in the assay with SNB-75 CNS, 107%; in the assay with SNB-19 CNS, 100%; in the assay with U251 CNS it was 92.7%; in the assay with PC-3 prostate it was 90.8%. Moreover, the growth is 96.4% with SK-MEL-5 melanoma; 95.4% with UACC-62 melanoma; 95.7% in the assay with LOX IMVI melanoma; 107% in the assay on SK-MEL-28 melanoma; 76.6% in the assay with SK-MEL-2 melanoma; 103% with EKVX NSCLC. Also, the growth in the assay with SN12C renal is 96.1%; with UO-31 renal, 85.2%; in the assay on TK-10 renal, 97.7%; in the assay with ACHN renal, 88.9%; in the assay with CAKI-1 renal, 97.9%; in the assay on A498 renal, 84%. Besides, the figures for the growth in the assay with CCRF-CEM leukemia and with MOLT-4 leukemia were 99.6% and 80.8%, respectively.
Turning to `Oc1cc2ccccc2c(-c2c(O)c(O)cc3ccccc23)c1O`, the growth is 28.2% in the assay with HCT-15 colon; 45.3% with HT29 colon; 41.5% with SNB-75 CNS; 41.5% in the assay with SNB-19 CNS; 33.9% in the assay with U251 CNS; 14.7% with PC-3 prostate. Moreover, the growth was 33.4% with SK-MEL-5 melanoma; 27.9% in the assay with UACC-62 melanoma; 14.5% with LOX IMVI melanoma; 53.2% in the assay with SK-MEL-28 melanoma; 5.57% (active) with SK-MEL-2 melanoma; 35.9% with EKVX NSCLC. Further, the growth is 49.3% in the assay with SN12C renal; 13.7% with UO-31 renal; 19.4% in the assay on TK-10 renal; 23.2% in the assay on ACHN renal; 19.1% in the assay with CAKI-1 renal; 59.1% in the assay with A498 renal. For the same molecule, the growth in the assay on CCRF-CEM leukemia was -12.5% (active); in the assay on MOLT-4 leukemia it was 30.6%.
For `O=C(NC1CCCCC1)c1ccc(Cl)cc1`, the growth in the assay with HCT-15 colon was 108%; in the assay on HT29 colon, 101%; in the assay on SNB-75 CNS it was 90%; with SNB-19 CNS, 101%; with U251 CNS, 98.6%; in the assay on PC-3 prostate, 102%. Further, the growth is 101% in the assay on SK-MEL-5 melanoma; 97.6% in the assay on UACC-62 melanoma; 97.4% in the assay on LOX IMVI melanoma; 112% in the assay on SK-MEL-28 melanoma; 115% in the assay with SK-MEL-2 melanoma; 98.5% with EKVX NSCLC. Besides, the growth in the assay on SN12C renal was 103%; in the assay with UO-31 renal, 94.7%; in the assay with TK-10 renal, 102%; in the assay with ACHN renal, 104%; with CAKI-1 renal, 102%; in the assay on A498 renal, 82.4%. Also, the values for the growth in the assay with CCRF-CEM leukemia and in the assay on MOLT-4 leukemia were 98.4% and 95.2%, respectively.
As to `O=S(=O)(O)c1cccc2cccnc12`, the growth with HCT-15 colon was 117%; with HT29 colon it was 122%; in the assay on SNB-75 CNS, 98.2%; in the assay with SNB-19 CNS, 106%; in the assay on U251 CNS, 113%; with PC-3 prostate, 86.8%. Moreover, the growth with SK-MEL-5 melanoma is 107%; with UACC-62 melanoma, 109%; with LOX IMVI melanoma, 107%; with SK-MEL-28 melanoma, 97.3%; in the assay on SK-MEL-2 melanoma it was 108%; with EKVX NSCLC, 110%. Also, the growth in the assay with SN12C renal was 103%; in the assay with UO-31 renal it was 76.8%; in the assay with TK-10 renal it was 118%; in the assay with ACHN renal, 111%; in the assay on CAKI-1 renal, 96.1%; in the assay on A498 renal, 104%. Besides, the growth in the assay on CCRF-CEM leukemia was 103%; in the assay with MOLT-4 leukemia, 100%.
`S=C(Sc1ccc(Cl)cc1)Sc1ccc(Cl)cc1`: the growth in the assay with HCT-15 colon is 3.17% (active); in the assay with HT29 colon, 4.96% (active); with SNB-75 CNS, 46%; with SNB-19 CNS, 83.9%; in the assay with U251 CNS, -43% (active); with PC-3 prostate, 9.49% (active). In addition, the growth was 65.9% in the assay with SK-MEL-5 melanoma; -47% (active) in the assay on UACC-62 melanoma; -100% (active) with LOX IMVI melanoma; -64.2% (active) with SK-MEL-28 melanoma; 90.9% in the assay with SK-MEL-2 melanoma; 49.1% in the assay with EKVX NSCLC. For the same molecule, the growth in the assay with SN12C renal was -47.6% (active); in the assay on UO-31 renal, -59.8% (active); in the assay on TK-10 renal, -36.3% (active); with ACHN renal, 70%; with CAKI-1 renal, -75.6% (active); with A498 renal, 70.6%. In addition, the growth in the assay with CCRF-CEM leukemia is -15.8% (active); in the assay on MOLT-4 leukemia, -25.4% (active).
As for `NNc1ncnc2nc[nH]c12`, the growth with HCT-15 colon is 44.1%; with HT29 colon, 53.7%; with SNB-75 CNS, 89.3%; in the assay with SNB-19 CNS, 96%; with U251 CNS it was 72.2%; with PC-3 prostate, 63%. Also, the growth in the assay with SK-MEL-5 melanoma was 71.9%; in the assay with UACC-62 melanoma it was 18.7%; in the assay on LOX IMVI melanoma it was 30.9%; in the assay with SK-MEL-28 melanoma, 105%; in the assay with SK-MEL-2 melanoma, -7.36% (active); in the assay on EKVX NSCLC, 69.7%. Also, the growth is 74.6% in the assay with SN12C renal; 30.9% in the assay on UO-31 renal; 67.1% in the assay with TK-10 renal; 41.1% in the assay on ACHN renal; 42.3% in the assay with CAKI-1 renal; 55.1% in the assay on A498 renal. Also, the growth with CCRF-CEM leukemia is 37.8%; with MOLT-4 leukemia it was 56.2%.
As for `NNC(=O)CCCCl`, the growth in the assay with HCT-15 colon was 104%; in the assay on HT29 colon, 112%; in the assay on SNB-75 CNS, 95%; in the assay on SNB-19 CNS, 121%; in the assay on U251 CNS, 98.3%; with PC-3 prostate, 104%. For the same molecule, the growth in the assay with SK-MEL-5 melanoma is 102%; with UACC-62 melanoma, 103%; in the assay on LOX IMVI melanoma, 91.3%; with SK-MEL-28 melanoma, 110%; with SK-MEL-2 melanoma, 105%; in the assay with EKVX NSCLC, 98.6%. The growth was 102% with SN12C renal; 90.5% in the assay on UO-31 renal; 111% in the assay with TK-10 renal; 114% in the assay on ACHN renal; 107% with CAKI-1 renal; 117% in the assay with A498 renal. Further, the growth is 112% in the assay with CCRF-CEM leukemia and 120% with MOLT-4 leukemia.
In the case of `CCCOCc1cn[nH]n1`, the growth in the assay on HCT-15 colon was 106%; in the assay with HT29 colon it was 105%; with SNB-75 CNS it was 98.1%; in the assay with SNB-19 CNS it was 115%; in the assay with U251 CNS, 96.1%; with PC-3 prostate, 102%. Also, the growth in the assay on SK-MEL-5 melanoma is 106%; in the assay with UACC-62 melanoma it was 98.2%; in the assay on LOX IMVI melanoma it was 98.6%; in the assay with SK-MEL-28 melanoma it was 109%; with SK-MEL-2 melanoma, 104%; in the assay with EKVX NSCLC it was 103%. Also, the growth with SN12C renal is 105%; with UO-31 renal, 91.6%; in the assay on TK-10 renal it was 102%; in the assay with ACHN renal it was 110%; with CAKI-1 renal, 104%; with A498 renal, 100%. For the same molecule, the figures for the growth with CCRF-CEM leukemia and in the assay on MOLT-4 leukemia were 109% and 106%, respectively.
